About 140 (0.14%) of roughly 97,000 compounds were called active.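 The calls were made as follows: active = inhibition above the screen-wide mean inhibition plus 3 SD (cut at about 15% in these data); inactive = the rest.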 Many of the other results were omitted from the sample, so actives are more common in it than they were.
Each compound was assayed against Ephrin type-B receptor 4 (Homo sapiens) (UniProt P54760) (assay: EphB4-ephrin-B2 interaction antagonists, primary screen, biochemical, TNYL-RAW peptide probe, fluorescence polarization (AID 720;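 also: 0% = DMSO wells and 100% = excess unlabeled TNYL-RAW peptide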)). Conditions: EphB4 LBD / TNYL-RAW-Alexa532 peptide, at 7 µM, active compounds read high.
Sequence of Ephrin type-B receptor 4 (Homo sapiens) (P54760 whole entry, looked up, the tested form may be a part): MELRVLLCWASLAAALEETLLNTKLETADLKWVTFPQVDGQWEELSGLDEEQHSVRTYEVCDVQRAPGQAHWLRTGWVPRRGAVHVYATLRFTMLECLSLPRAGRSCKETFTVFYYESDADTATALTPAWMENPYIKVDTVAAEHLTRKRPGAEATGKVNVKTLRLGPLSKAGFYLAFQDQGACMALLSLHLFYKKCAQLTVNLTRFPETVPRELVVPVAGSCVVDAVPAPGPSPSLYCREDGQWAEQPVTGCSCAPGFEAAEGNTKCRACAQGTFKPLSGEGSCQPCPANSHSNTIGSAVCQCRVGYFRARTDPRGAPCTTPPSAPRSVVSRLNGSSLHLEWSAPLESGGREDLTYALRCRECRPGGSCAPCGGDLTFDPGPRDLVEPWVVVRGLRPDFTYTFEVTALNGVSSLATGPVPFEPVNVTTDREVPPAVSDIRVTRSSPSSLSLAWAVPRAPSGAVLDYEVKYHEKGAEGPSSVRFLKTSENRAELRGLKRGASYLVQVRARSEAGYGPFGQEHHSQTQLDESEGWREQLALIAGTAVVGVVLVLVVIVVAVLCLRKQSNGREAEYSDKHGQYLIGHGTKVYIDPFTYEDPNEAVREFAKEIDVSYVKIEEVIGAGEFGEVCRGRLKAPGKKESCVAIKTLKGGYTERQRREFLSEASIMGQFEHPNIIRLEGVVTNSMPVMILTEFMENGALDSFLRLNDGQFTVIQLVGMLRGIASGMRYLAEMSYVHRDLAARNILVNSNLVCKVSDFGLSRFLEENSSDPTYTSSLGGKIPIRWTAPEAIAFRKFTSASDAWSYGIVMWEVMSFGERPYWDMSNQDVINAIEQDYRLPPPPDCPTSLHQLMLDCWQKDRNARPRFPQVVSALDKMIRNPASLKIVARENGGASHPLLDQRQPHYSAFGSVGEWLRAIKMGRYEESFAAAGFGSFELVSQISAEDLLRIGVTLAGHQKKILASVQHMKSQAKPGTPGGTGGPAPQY
For `COc1ccc(C2=NO[C@@H]3C(=O)N(Cc4ccccc4)C(=O)[C@H]23)cc1OC`, the inhibition was 7.58% (inactive). In the case of `O=C1CSC(c2ccc(Cl)cc2)N1` (configuration not stated), the inhibition was -6.27% (inactive). With `Cc1c(NC(=O)/C=C/C(=O)O)cccc1[N+](=O)[O-]` the inhibition was -6.42% (inactive). With `Cc1ccccc1OC(=O)Cn1c(C(F)(F)F)nc2ccccc21` the inhibition was -8.85% (inactive). For `CC(C)CNC(=S)NNC(=O)c1nn(C)cc1Cl`, the inhibition was 7.68% (inactive). `CC(C)(C)n1nnnc1C(c1ccc(Cl)cc1)N1CCSCC1` (configuration not stated) was tested, and the inhibition was 3.05% (inactive). In the case of `NC(=O)c1c(NC(=O)CSc2nnc(-c3ccco3)n2N)sc2c1CCCC2`, the inhibition was 0.73% (inactive). `O=S(=O)(N/N=C\c1cccn1-c1ccccc1)c1ccc2ccccc2c1` was tested, and the inhibition was -8.09% (inactive). For `O=C(CSC1=Nc2ccccc2C2=NC(CC(=O)NCc3ccco3)C(=O)N12)NCc1ccco1` (configuration not stated), the inhibition was -6.96% (inactive). With `O=C(COC(=O)c1ccccc1NC(=O)c1ccco1)Nc1ccc2c(c1)OC(F)(F)O2` the inhibition was -1.26% (inactive). `Cc1ccc2c(Cl)c(C(=O)NCCCn3ccnc3)sc2c1` was tested, and the inhibition was 8.67% (inactive). For `Cc1ccc(/C=N\n2c(-c3ccccc3)n[nH]c2=S)s1`, the inhibition was -7.78% (inactive). For `COC(=O)c1ccc(NC(=O)C23CC4CC(C2)CC(n2cnc(Cl)n2)(C4)C3)cc1`, the inhibition was 3.33% (inactive). With `O=c1c2ccccc2nc2n1C1(CCCCC1)Cc1ccccc1-2` the inhibition was 6.44% (inactive). In the case of `CCOc1cc(NC(=O)c2cnccn2)c(OCC)cc1NC(=O)c1ccc(C)cc1`, the inhibition was -6.39% (inactive). In the case of `Cc1ccc2c(c1)-c1c(ssc1=S)C(C)(C)N2C(=O)CN1C(=O)c2ccccc2C1=O`, the inhibition was 10.6% (inactive). `CCCc1nnc(NC(=O)c2cccs2)s1` was tested, and the inhibition was -2.26% (inactive). `O=C(c1ccc(CN2CCOCC2)cc1)N1CCN(c2ccccc2F)CC1` was tested, and the inhibition was -2.74% (inactive). For `CC(C)Cc1oc(C(=O)O)cc1CN`, the inhibition was -0.3% (inactive). For `C=CCN1C(=O)C(Cc2cccc(Cl)c2)S/C1=N/N=C/c1ccco1` (configuration not stated), the inhibition was 2.87% (inactive). For `CNC(=O)CN1C(=O)c2ccccc2S1(=O)=O`, the inhibition was -4.4% (inactive). For `CN(C)c1nc2n(c(=O)n1)CCO2`, the inhibition was 17.6% (active). For `CCCc1nc2sc3c(c2c(=O)n1NC(=O)CCCl)CCCC3`, the inhibition was 2.57% (inactive). In the case of `Cc1cc(N)n2nc(-c3ccc(C(C)(C)C)cc3)cc2n1`, the inhibition was -2.84% (inactive). In the case of `CC(C)CC(N=C1NC(C)(C)Cc2ccccc21)C(=O)O` (configuration not stated), the inhibition was 0.51% (inactive). For `CCOC(=O)c1c(NC(=O)CCCN2CCOCC2)sc2c1CC(C)(C)OC2`, the inhibition was 7.6% (inactive). In the case of `CCn1cc(C(=O)N/N=C(/C)c2ccc(F)cc2)c(=O)c2cc(F)c(N3CCCC3)cc21`, the inhibition was 5.77% (inactive).

Source: PubChem BioAssay AID720 (The Scripps Research Institute Molecular Screening Center, 2007)
